{"source": "PubChem BioAssay AID1259343", "about": "(VanderVen Lab, College of Veterinary Medicine, Cornell …, 2017)", "note": "Screen size: about 6,200 compounds; about 2,900 (47%) were called active. Cut-off read from the data, not from the text of the source: active = inhibition above about 50%; inactive = the rest. So high a share suggests a set chosen from earlier hits. Some of the results follow.", "data": [{"test": "Mycobacterium tuberculosis growth inhibition, primary screen (AID 1259343)", "conditions": "inhibition: at 10 µM, hits give high values; outcome: 10 uM", "values": [{"smiles": "COc1cc(C(=O)Nc2cc(C)cc(C)c2)cc(Cl)c1O", "inhibition": "-11.6% (inactive)"}, {"smiles": "CC(c1ccccc1)N1CCN(c2ccc([N+](=O)[O-])cc2)CC1", "note": "(configuration not stated)", "inhibition": "56.5% (active)"}, {"smiles": "O=C(c1ccc(Cl)s1)N1CCCC(Nc2ccc3c(c2)OCO3)C1", "note": "(configuration not stated)", "inhibition": "44.6% (inactive)"}, {"smiles": "c1cc2c(cc1[C@H]1OC[C@H]3[C@@H]1CO[C@H]3c1ccc3c(c1)OCO3)OCO2", "inhibition": "49% (inactive)"}, {"smiles": "Cc1cc(Cl)cc(C)c1OCC(=O)NNc1ccc(F)cc1", "inhibition": "96.3% (active)"}, {"smiles": "CCN(CC)CCN1CCN(c2ccnc3c(-c4cc(C(F)(F)F)cc(C(F)(F)F)c4)cnn23)CC1", "inhibition": "37.6% (inactive)"}, {"smiles": "c1ccc(-c2cc(NC3CCCC3)nc3ccccc23)cc1", "inhibition": "67.7% (active)"}, {"smiles": "Cc1nc(COc2ccc(Oc3nccs3)cc2)oc1C", "inhibition": "80% (active)"}, {"smiles": "CC(CCc1ccccc1)N=c1c([N+](=O)[O-])nn(-c2ccccc2)n1O", "note": "(configuration not stated)", "inhibition": "102% (active)"}, {"smiles": "CN(Cc1csc(-c2ccccc2)n1)Cc1nc(Cc2cccc(F)c2)no1", "inhibition": "90.6% (active)"}, {"smiles": "Cc1ccc(CSc2nc(CC(=O)NCC(C)C)cs2)cc1", "inhibition": "58.9% (active)"}, {"smiles": "O=C(Nc1n[nH]c(=S)s1)c1cccs1", "inhibition": "103% (active)"}, {"smiles": "CSc1nc2c(c(-c3ccc(O)cc3)c1C#N)CCC2", "inhibition": "48.4% (inactive)"}, {"smiles": "CCC(=O)Nc1cc(-c2cccs2)nn1-c1nc(C)cc(=O)[nH]1", "inhibition": "99.9% (active)"}, {"smiles": "O=C(N=C1N=C2N=CC=CN2Cc2ccccc21)Nc1ccc(Cl)c(Cl)c1", "inhibition": "88% (active)"}, {"smiles": "O=c1ccn(CCOc2cc(Cl)cc(Cl)c2)c(Cl)c1", "inhibition": "53.2% (active)"}, {"smiles": "Cc1ccc(/C(N)=N\\OC(=O)CCc2ccccc2)cc1", "inhibition": "29.4% (inactive)"}, {"smiles": "c1cc(-c2nc3cc(Oc4ccc5oc(-c6ccncc6)nc5c4)ccc3o2)ccn1", "inhibition": "32.7% (inactive)"}, {"smiles": "O=C(Cc1cc(-c2cc3ccccc3o2)on1)N1CCCc2ccccc21", "inhibition": "66.9% (active)"}, {"smiles": "O=C(C=Cc1ccc(F)cc1)NCc1ccco1", "inhibition": "29.9% (inactive)"}, {"smiles": "O=C(O)c1cc2cc(Cl)sc2s1", "inhibition": "37% (inactive)"}, {"smiles": "CC(C)c1nc(CN(C)Cc2ccc3ccccc3n2)cs1", "inhibition": "2.62% (inactive)"}, {"smiles": "Cc1ccc(C2=NNC(=NCc3ccc4c(c3)OCO4)SC2)s1", "inhibition": "18.8% (inactive)"}, {"smiles": "O=C(c1ccc2oc(CCCc3ccccc3)nc2c1)N1CCCCO1", "inhibition": "50.9% (active)"}, {"smiles": "CCOC(=O)c1c(C)c(C(=O)NC2CC(C)CC(C)(C)C2)c(C)n1CC", "note": "(configuration not stated)", "inhibition": "93.8% (active)"}, {"smiles": "Cc1cc(C)n(CC(O)COc2ccc(C(C)(C)C)cc2)n1", "note": "(configuration not stated)", "inhibition": "44.2% (inactive)"}, {"smiles": "O=C1OC(c2ccc(Cl)cc2)=NC1=Cc1ccc2c(c1)OCO2", "inhibition": "15.6% (inactive)"}, {"smiles": "COc1ccc(OCc2cc(C(=O)NC(C)c3csc(C)n3)no2)c(Cl)c1", "note": "(configuration not stated)", "inhibition": "36.7% (inactive)"}, {"smiles": "COc1cccc(NC(=O)N2CCc3nc(Nc4cc(Cl)cc(Cl)c4)ncc3C2)c1", "inhibition": "33.2% (inactive)"}, {"smiles": "NC(Cc1ccc(C(F)(F)F)cc1)c1csc(Nc2ccccn2)n1", "note": "(configuration not stated)", "inhibition": "47% (inactive)"}, {"smiles": "O=C(CCC(F)(F)F)N1CCC(CO)(CCc2ccccc2)CC1", "inhibition": "25.8% (inactive)"}, {"smiles": "C/C=C/c1cc(C(=O)Nc2nc(C)cs2)cc(OC)c1OC", "inhibition": "57.2% (active)"}, {"smiles": "Cc1ccc(O)c(C(=O)N(C)Cc2ccccc2C(F)(F)F)c1", "inhibition": "14.5% (inactive)"}, {"smiles": "Cc1cccc(N/C=c2\\c(C)c(C#N)c3nc4ccccc4n3c2=O)c1", "inhibition": "-34.9% (inactive)"}, {"smiles": "Cc1nc(NC(=O)CNC(=O)Cc2cccc(F)c2)sc1SCC#N", "inhibition": "81.8% (active)"}, {"smiles": "O=C(O)c1ccc2c(c1)CCN2C(=O)c1cnn(-c2ccccc2)c1", "inhibition": "15.4% (inactive)"}, {"smiles": "Cc1ccccc1C1CCCN(Cc2nc(CC3CC3)no2)C1", "note": "(configuration not stated)", "inhibition": "17% (inactive)"}, {"smiles": "O=C(Cn1ncc(Cl)c(Cl)c1=O)c1ccc2c(c1)CCC2", "inhibition": "82.8% (active)"}, {"smiles": "COc1cccc(-c2ccccc2NC(=O)C2CCN(Cc3cc4ccccc4[nH]3)CC2)c1", "inhibition": "17.3% (inactive)"}, {"smiles": "CN(NC(=O)CC(=O)NN(C)C(=S)c1ccccc1)C(=S)c1ccccc1", "inhibition": "102% (active)"}, {"smiles": "Cc1cccc(N2CCN(CCNc3cncc(Cl)n3)CC2)c1", "inhibition": "86.1% (active)"}, {"smiles": "CCN1CCN(C(C)CNc2nc3ccccc3s2)CC1", "note": "(configuration not stated)", "inhibition": "-41.8% (inactive)"}, {"smiles": "Cn1c(CSc2ccccc2)nc2ccccc21", "inhibition": "39% (inactive)"}, {"smiles": "COc1ccc(-c2cnnc(NCCC3=CCCCC3)n2)c(OC)c1", "inhibition": "inactive"}, {"smiles": "COc1cccc(C(=O)Nc2cc(C)nn2-c2nc(C)cc(=O)[nH]2)c1OC", "inhibition": "101% (active)"}, {"smiles": "CCN1CCc2c(sc(NC(=O)c3cccs3)c2-c2nc3ccccc3s2)C1", "inhibition": "52% (active)"}, {"smiles": "CN(C)c1ccc(NC(=O)C2C[C@H]2c2ccccc2)cc1C(=O)NC1CCCCC1", "note": "(some centres not stated)", "inhibition": "20% (inactive)"}, {"smiles": "COc1ccc(Br)cc1CN(C)CC(=O)Nc1cc(Cl)cc(Cl)c1", "inhibition": "-7.89% (inactive)"}, {"smiles": "O=S(=O)(Nc1ccc(F)c(Cl)c1)c1ccc(Br)s1", "inhibition": "24.5% (inactive)"}, {"smiles": "O=S(=O)(/C=C/c1ccc(Cl)cc1)Oc1ccc(F)c(F)c1", "inhibition": "92.7% (active)"}, {"smiles": "CSc1ccc(-c2csc(N)n2)cc1", "inhibition": "8.66% (inactive)"}, {"smiles": "CC(C)c1ccc(C=c2sc(=CC(=O)C(C)(C)C)[nH]c2=O)cc1", "inhibition": "92.9% (active)"}, {"smiles": "CC1(C)CC2CC(C)(CN2C(=S)NC(=O)c2cccs2)C1", "note": "(configuration not stated)", "inhibition": "96.2% (active)"}, {"smiles": "CCn1cnc2cc(-c3ccc(Cl)cc3)sc2c1=O", "inhibition": "29.3% (inactive)"}, {"smiles": "Fc1ccccc1CSc1ncnc2c1nnn2Cc1ccccc1", "inhibition": "10.4% (inactive)"}, {"smiles": "CCOC(=O)C(CC)Sc1nnc(NC(=O)c2ccc(Br)cc2)s1", "note": "(configuration not stated)", "inhibition": "91.5% (active)"}, {"smiles": "CCCCCc1nnc(NC(=O)Cc2ccccc2)s1", "inhibition": "89.6% (active)"}, {"smiles": "CCOC(=O)Cn1c(=NC(=O)c2cc(C)no2)sc2cccc(F)c21", "inhibition": "49.7% (inactive)"}, {"smiles": "O=C(NCC1CCCO1)C12CC3CC(CC(C3)C1)C2", "note": "(configuration not stated)", "inhibition": "81.2% (active)"}, {"smiles": "Cc1nc(SCC(=O)c2cccs2)c2c3c(sc2n1)CCCC3", "inhibition": "-1.14% (inactive)"}, {"smiles": "Cc1nc2ccccn2c1C(=O)OCc1cc(-c2ccco2)on1", "inhibition": "33.3% (inactive)"}, {"smiles": "Cc1ccc(OCc2ccc(C(F)(F)F)cc2)c(CO)n1", "inhibition": "59.9% (active)"}, {"smiles": "CN1CCN(S(=O)(=O)c2ccc(SCCOc3ccccc3Cl)nc2)CC1", "inhibition": "90% (active)"}, {"smiles": "Cc1ccn2c(=O)nc(SCc3cccc(C(F)(F)F)c3)nc2c1", "inhibition": "2.92% (inactive)"}, {"smiles": "CCCc1cc(=O)n2[nH]cc(-c3ccccc3)c2n1", "inhibition": "11.4% (inactive)"}, {"smiles": "COc1cc(/C=C/C(=O)Nc2cc(C)nn2-c2nc(C)c(C)c(=O)[nH]2)cc(OC)c1OC", "inhibition": "99.5% (active)"}, {"smiles": "Cc1ccccc1-c1cnnc(N2CCCC(COc3ccccc3F)C2)n1", "note": "(configuration not stated)", "inhibition": "-23.4% (inactive)"}, {"smiles": "Cc1cc(S(=O)(=O)NC2CCCCC2C)ccc1Cl", "note": "(configuration not stated)", "inhibition": "14.4% (inactive)"}, {"smiles": "O=C(COc1cccc2cccnc12)NCC1CCCCC1", "inhibition": "89.7% (active)"}, {"smiles": "CNC(=O)C1Sc2nc3scc(-c4ccccc4)c3c(=O)n2N=C1C", "note": "(configuration not stated)", "inhibition": "41.4% (inactive)"}, {"smiles": "S=P(NN=C1CCSC1)(c1ccccc1)c1ccccc1", "inhibition": "62.1% (active)"}, {"smiles": "NC1=NC(c2cccc(Cl)c2)n2c(nc3ccccc32)N1", "note": "(configuration not stated)", "inhibition": "56.7% (active)"}, {"smiles": "NC(N)=NN=C1c2ccccc2-c2ccccc21", "inhibition": "-74.8% (inactive)"}, {"smiles": "Cc1n[nH]c(C)c1CCCCCCOc1ccc(F)cc1", "inhibition": "87.3% (active)"}, {"smiles": "C=C(C)Cn1c(SCCCC)nc2c1c(=O)[nH]c(=O)n2C", "inhibition": "-35.9% (inactive)"}, {"smiles": "Cc1cc(C(F)(F)F)c2c(n1)sc1c(O)cc(=O)[nH]c12", "inhibition": "27.2% (inactive)"}, {"smiles": "Fc1ccc(Cl)cc1Oc1ccc2c(C3CC3)noc2n1", "inhibition": "61.4% (active)"}, {"smiles": "O=C(NCCc1cc(Cl)cc(Cl)c1)c1ccc2c(c1)COCO2", "inhibition": "25.3% (inactive)"}, {"smiles": "N#CC(c1ccc(Cl)cc1Cl)c1cnnc2ccccc12", "note": "(configuration not stated)", "inhibition": "-8.73% (inactive)"}, {"smiles": "COc1ccc2c(c1)OCC(C(=O)NS(=O)(=O)c1cccs1)C2", "note": "(configuration not stated)", "inhibition": "99.9% (active)"}, {"smiles": "Fc1ccccc1Cc1noc(CN2CC[C@@H]3CCCC[C@H]3C2)n1", "inhibition": "74.6% (active)"}, {"smiles": "CC(NC(=O)c1ccc(Oc2ccccc2)cc1)C1CCCO1", "note": "(configuration not stated)", "inhibition": "92.8% (active)"}, {"smiles": "CN(Cc1ccc(Br)cc1)C(=O)Nc1ccc(F)c(F)c1F", "inhibition": "44.5% (inactive)"}, {"smiles": "COc1cccc(NC(=O)N2CCN(CCCOC(c3ccc(Cl)cc3)c3ccc(Cl)cc3)CC2)c1", "inhibition": "15.9% (inactive)"}, {"smiles": "O=S(=O)(Nc1cc(F)ccc1F)c1ccc(Cl)cc1F", "inhibition": "64.4% (active)"}, {"smiles": "COc1ccc(/C=C/C(=O)c2cc(O)ccc2O)cc1", "inhibition": "97.6% (active)"}, {"smiles": "CCCc1cc(NC)n2nc(C)c(-c3ccccc3)c2n1", "inhibition": "95.4% (active)"}, {"smiles": "Cc1cccc(-c2ccc(NC(=O)C3CCN(C(=O)c4ccncc4)CC3)cc2)c1", "inhibition": "inactive"}, {"smiles": "CC1NC(=S)N(c2ccc(-c3cn4ccsc4n3)cc2)C1=O", "note": "(configuration not stated)", "inhibition": "46.5% (inactive)"}, {"smiles": "COc1cccc(Oc2ccc3c(C4CC4)noc3n2)c1", "inhibition": "93% (active)"}, {"smiles": "Cc1nc2cc(NC(=O)C(C)Oc3ccc(Cl)cc3)ccc2o1", "note": "(configuration not stated)", "inhibition": "-4.42% (inactive)"}, {"smiles": "O=c1ccc(-c2ccc(Br)cc2)nn1Cc1cccc(F)c1", "inhibition": "-4.34% (inactive)"}, {"smiles": "O=C(c1scc2c1CCCC2)N1CCCC1", "inhibition": "16.9% (inactive)"}, {"smiles": "CCOC(=O)c1ccc(C#Cc2ccc3c(c2)C(C)(C)CCS3)nc1", "inhibition": "87.4% (active)"}, {"smiles": "O=C(NCc1ccco1)c1cc(-c2cccs2)on1", "inhibition": "35.1% (inactive)"}, {"smiles": "CCOc1ccc(N=C(Nc2ccc(OCC)cc2)SC)cc1", "inhibition": "-1.39% (inactive)"}, {"smiles": "CC(C)(C)C1CCC(=NNc2ccc([N+](=O)[O-])cc2)CC1", "note": "(configuration not stated)", "inhibition": "-18.8% (inactive)"}, {"smiles": "CCc1cc(=O)[nH]c(-n2nc(C)cc2NC(=O)Cc2ccc(OC)c(OC)c2)n1", "inhibition": "48% (inactive)"}, {"smiles": "O=C(O)c1cc(Br)ccc1N=Cc1nc(-c2ccc(Cl)cc2)oc1O", "inhibition": "50.4% (active)"}, {"smiles": "Cc1ccc(OCCN(C)Cc2nc(COc3ccccc3)no2)cc1", "inhibition": "80% (active)"}, {"smiles": "COc1ccccc1OCCCOc1ccc(F)cc1", "inhibition": "35.7% (inactive)"}, {"smiles": "COc1cccc(C(=O)Nc2cc(C)nn2-c2nc(C)c(C)c(=O)[nH]2)c1OC", "inhibition": "7.56% (inactive)"}]}]}
